Tgondii IFNg = blocks Toxoplasma gondii growth in the presence of IFN-gamma | 69,000 compounds, 3.8% hits | Toxoplasma gondii growth in IFN-gamma-treated host cells; active compounds read low | activity change, negative = inhibition, % (test concentration not listed); in the data active means activity change below about -70%, passing the limit was not always enough;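 further: host cells are HeLa cells infected with Toxoplasma gondii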
Numbers stand for hits; i = inactive. The entries come from a sample that favours hits as a whole.

SMILES	Tgondii IFNg
CCCCN(C)C(=O)c1cc(-c2cnc(N3CCOCC3)nc2)cn1CC1CC1	i
C#CCOC(=O)Nc1cnc(OCC)c(C(F)(F)F)c1	-75
COc1ccc(C(=O)N(Cc2ccc(Cl)cc2)C2(C(=O)NCc3ccccc3)CCN(C(C)=O)CC2)cc1	i
CCn1cnc2cc(NC(=O)CCC(=O)Nc3nc(C)c(C)s3)ccc21	i
Cc1ccc(C(=O)Nc2ccc(-c3nc(Cn4cccn4)c(C)o3)cc2)c(C)c1	i
O=C(NCCc1csc(-c2ccc(Cl)cc2)n1)C(=O)Nc1ccc(F)cc1	i
CC1=C(C(=O)NCC2CCCO2)C2(CCN(S(=O)(=O)c3cccs3)CC2)OC1=O (stereo not given)	i
Cn1cnc2cc(C(=O)N3CCCC(Nc4ccc(F)c(F)c4)C3)cnc21 (stereo not given)	i
CC(=O)[C@H]1CCC2C3CC=C4C[C@@H](OC(=O)CCC(=O)O)CC[C@]4(C)C3CC[C@@]21C (stereo not given in full)	i
Cc1cc(Br)ccc1NC(=O)Cn1ncc2c(N3CCC(C)CC3)ncnc21	i
O=C(/C=C\n1cnc(-c2cc(C(F)(F)F)cc(C(F)(F)F)c2)n1)N1CC(F)(F)C1	-80
Cc1ccc(NC(=O)c2nnn(Cc3nc(-c4ccc(Cl)cc4)oc3C)c2C)c(C)c1	i
O=C(CO)N1Cc2cc(Oc3cccnc3)ccc2C1c1cnco1 (stereo not given)	i
COc1cccc(C2CC(c3ccccc3O)=NC3(CCNCC3)N2)c1O (stereo not given)	i
CCc1ccccc1NC(=O)N1CCc2nc(-c3ccc(OC)c(OC)c3)sc2C1	i
COc1ccc(Cl)cc1NC(=O)Cn1ncc2c(N3CCCC3)ncnc21	-81
COc1ccccc1OCCn1c(C(F)(F)F)nc2cc3c(cc21)OCCCO3	i
O=C1N(Cc2ccccn2)C(=O)C2(CCN(Cc3ccc4c(c3)OCO4)CC2)N1CCc1ccccc1	i
CN(C)C(=O)CNC(=O)c1cc(-c2cnc(N3CCOCC3)nc2)cn1CC1CC1	i
CCc1ccc2oc(=O)cc(CN3CCN(Cc4nc(-c5ccccc5OC)oc4C)CC3)c2c1	i
CN(C)CCN1CCc2ncc(CN(C)Cc3ccco3)n2CC1	i
CCN=C1SC(C(=O)Nc2ccc(C(=O)O)cc2)CC(=O)N1CC (stereo not given)	i
Cc1oc(-c2ccc(OC(C)C)cc2)nc1CSc1nc2c(=O)[nH]cnc2n1-c1ccccc1	i
COc1ccccc1N1CC(c2cc(=O)[nH]c(NCc3ccc(F)cc3)n2)CC1=O (stereo not given)	i
C=CC(=O)N1CCCC(c2nc(CCNC(=O)C(C)C)cs2)C1 (stereo not given)	i
SMILES	Tgondii IFNg
CC(=O)O[C@]1(C(C)=O)CC[C@H]2[C@@H]3C=C(C)C4=CC(=O)CC[C@@H]4[C@H]3CC[C@@]21C	i
Cc1nc(Nc2n[nH]c3c2CN(C(=O)N[C@H](CN(C)C)c2ccccc2)C3(C)C)c2sccc2n1	-74.9
COc1ccc(NC(=O)C2CC(=O)c3ccccc32)c(NC(=O)C(C)C)c1 (stereo not given)	i
CN1CCN(CCC(=O)NC(c2ccc(Cl)cc2)c2cccnc2)CC1 (stereo not given)	i
CCOc1ccccc1C(=O)Nc1ccc(-c2nc(Cn3cc(C)cn3)c(C)o2)cc1	i
Cc1cnn(Cc2nc(-c3ccc(NC(=O)c4ccccc4C(F)(F)F)cc3)oc2C)c1	-88
COc1ccc(OCc2nn3c(-c4cccs4)nnc3s2)cc1	i
O=c1c2c([nH]c3ccc(Br)cc13)CCCC2	-94.3
CC(=O)c1ccc(N2CCC(C)CC2)c(F)c1	i
COc1ccccc1NC(=O)c1nnn(Cc2nc(-c3ccccc3)oc2C)c1C	i
CN(C)CC1CN(C(=O)c2cscn2)Cc2nccn2C1 (stereo not given)	i
COc1cccc(CCNC(=O)C2c3c(ncn3C(C)C)CCN2S(C)(=O)=O)c1 (stereo not given)	i
COc1cccc(-c2nc3c(s2)CN(S(=O)(=O)c2c(C)cc(C)cc2C)CC3)c1	-98
Cc1ccc(NC(=O)CS(=O)CC(=O)Nc2ccc3c(c2)CCC3)cc1Cl (stereo not given)	-88
COc1cccc(-c2nc3c(s2)CN(S(=O)(=O)c2ccc(C(C)C)cc2)CC3)c1	i
COC(=O)c1c(NCc2ccccc2Br)c2cc(F)ccc2[nH]c1=O	i
CN(C)CC1(O)CCCN(S(=O)(=O)c2ccc(C(F)(F)F)cc2)CC1 (stereo not given)	i
COc1cccc(-c2nc3c(s2)CN(S(=O)(=O)c2cc(C)c(C)cc2C)CC3)c1	i
CCOc1ccc(C(=O)NCCc2csc(-c3cccc(F)c3)n2)cc1OCC	i
CCOC(=O)c1c(NC(=O)c2cc(-c3ccccc3)nc3ccc(C)cc23)sc(C)c1C	i
COc1ccc(S(=O)(=O)N2CCC(c3ccc4c(C)nn(C)c4n3)CC2)cc1	-91
Cc1cnc(N(C)CCCc2nccn2C)nc1N(C)C	i
Cc1nocc1C(=O)N1CCC2(CC1)C(=O)N(c1ccoc1)c1ccccc12	i
Cc1cc(C(=O)Nc2ccc(-c3nc(Cn4cccn4)c(C)o3)cc2)no1	-93
O=C(N1CCc2nc[nH]c2C1)C1(Oc2ccc(Cl)cc2)CCNCC1	i
SMILES	Tgondii IFNg
O=C1NC2(C=Cc3c(ccc4ccccc34)O2)Oc2ccccc21 (stereo not given)	-107
CCCCCCn1c(=O)c2c(ncn2C)n(C)c1=O	i
CC(C)c1cc(C2CCN(C(=O)c3nc(=O)[nH]c4ccccc34)CC2)[nH]n1	i
Cn1c(-c2ccccc2)cnc1SCC(=O)Nc1ccc(Cl)cc1	i
Clc1ccc(-c2nc(NC3CCCC3)c3ccccc3n2)cc1	i
Cc1cnc(-n2cnnc2)c(-c2cc(O)cc(CCC3CCCCN3)c2)c1 (stereo not given)	i
Cc1ccc2cccc(N3C(=O)Nc4ccccc4N3O)c2n1	i
Cc1ccc(Nc2ncnc3c2cnn3-c2ccc(Cl)cc2)cc1	i
Cc1ccc(NC(=O)Cn2ncc3c(N4CCN(c5ccccc5)CC4)ncnc32)c(Cl)c1	i
Clc1cc2c(cc1-c1nccn1-c1ccc(Oc3nn[nH]n3)cc1)OCO2	i
Cc1nc(CN2CCCn3cnc(COCCO)c3C2)cs1	i
Cc1ccc(C(=O)Nc2ccc(-c3nc(Cn4cccn4)c(C)o3)cc2)cc1	i
Nc1ncc(Cc2ccccc2F)s1	i
O=C(CN(Cc1ccccc1)c1ccccc1)c1ccc(-c2ccccc2)cc1	i
COc1ccc(N2CCN(c3nc(-c4ccc(Cl)cc4)nc4ccccc34)CC2)cc1	i
Cc1ccc(-c2nnc(-c3nc(NCc4cccc(C)c4)c4ccccc4n3)o2)cc1	i
COc1ccc(C2N(c3ccc(C)cc3)CCN2c2ccc(C)cc2)cc1OC	i
O=C(c1ccc[nH]1)N1Cc2nccn2CC(CN2CCCC2)C1 (stereo not given)	i
COCC1CN(Cc2cc(C)on2)Cc2cn(C)nc21 (stereo not given)	i
O=C(O)CCCCCNS(=O)(=O)/C=C/c1ccccc1	i
CC(=O)Nc1ccc(C23CC4CC(CC(C4)C2)C3)c(C)c1	i
CC12CC3CC(C)(C1)CC(OCCN)(C3)C2	i
O=C(O)c1ccc(-c2ccc3cc(O)c(C45CC6CC(CC(C6)C4)C5)cc3c2)cc1	i
CCn1c(CC2CCNCC2)nn(CC2CC(c3ccccc3)=NO2)c1=O (stereo not given)	i
Fc1cccc(-c2csc(-c3ccc(C(F)(F)F)cc3)n2)c1	i
COc1cccc(CNC(=O)c2cc3c(s2)CCN3C(=O)c2ccccc2)c1	-100
CC[C@H](C)[C@@H]([C@@H](CC(=O)N1CCC[C@H]1[C@H](OC)[C@@H](C)C(=O)N[C@@H](Cc1ccccc1)c1nccs1)OC)N(C)C(=O)[C@@H](NC(=O)[C@H](C(C)C)N(C)C)C(C)C	-84
CC1(C)CC(=O)c2cnc3nc(N)nn3c2C1	i
CC[C@H](NC(=O)c1c(C)c(-c2ccccc2)nc2ccccc12)c1ccccc1	i
COc1ccc(-c2nc(NCCN3CCOCC3)c3ccccc3n2)cc1	i
